Source: PubChem BioAssay
Where “and” joins values, the source holds several entries; their conditions need not be identical. Equal entries are not always repeated. A structure can be active in one record and inactive in another. Calls of active or inactive are those of the source. Unless noted, how the calls were made is not given here.

Assays:
[1] = test system: Wnt5a (protein binding on small-molecule microarray); assay: small molecules binding Wnt5a protein – biophysical, small-molecule microarray, 635/667 nm fluorescence, primary screen (AID 1142); details: 635 nm fluorescence, higher = more signal;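 further: fluorescence read at 667 nm with signal to noise per printed feature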
[2] = ATP-based viability of Huh7 replicon cells – cell-based, CellTiter-Glo luminescence, basal, 48 h, cytotoxicity control for HCV replication inhibitor project, primary screen (AID 1143); details: higher = more signal, called active from +8 up or from −8 down;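 further: Huh7 hepatoma cells carrying a hepatitis C replication reporter with no stimulus; test concentration not given here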
[3] = Pseudomonas biofilm growth suppression – PAO1 strain, BacTiter-Glo luminescence, LB-PBS, primary screen (AID 1144); details: P. aeruginosa PAO1 biofilm, 12 h, higher = more signal
[4] = basal CRE-LacZ reporter activity in PC12 – cell-based, unstimulated, primary screen (AID 1145); details: no forskolin, luminescence, 4.5 h, higher = more signal, called active from +8 up or from −8 down
[5] = forskolin-driven CRE-LacZ activity in PC12 – cell-based, CRE-LacZ reporter, forskolin-stimulated, primary screen (AID 1146); details: luminescence, 4.5 h, higher = more signal, called active from +8 up or from −8 down;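 further: PC12 cells with 6xCRE LacZ reporter stimulated by forskolin 10 µM; beta-galactosidase reporter signal reflecting CREB driven transcription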
[6] = target: Streptavidin (Streptomyces avidinii) (UniProt P22629); assay: compounds binding control protein streptavidin – biophysical, small-molecule microarray, 635/667 nm fluorescence, artefact control for SMM compound annotation, primary screen (AID 1147); details: higher = more signal;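 further: signal reflects streptavidin binding to arrayed compounds as a control protein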
[7] = probe aInhba binding on compound microarray – biochemical, small-molecule microarray, 635/667 nm fluorescence, primary screen (AID 1148); details: higher = more signal;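 further: score merges 667nm spot fluorescence with signal-to-noise for antibody binding to printed compounds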
[8] = target: Torsin-1A (Homo sapiens) (UniProt O14656); assay: TOR1A wild-type binding on microarray – cell lysate, small-molecule microarray, lysate, 635/667 nm, primary screen (AID 1149); details: COS7 hTOR1A-WT lysate, 635 nm fluorescence, higher = more signal
[9] = target: Torsin-1A (Homo sapiens) (UniProt O14656); assay: torsin A mutant lysate binding on microarrays – cell lysate, small-molecule microarray, COS7 lysate, 635/667 nm fluorescence, primary screen (AID 1150); details: COS7 hTOR1A mutant lysate, 635 nm fluorescence, higher = more signal;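 further: score pools 667 nm emission and signal to noise measuring lysate protein binding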
[10] = test system: Sonic hedgehog protein (Shh); assay: Sonic hedgehog microarray binding compounds – biochemical, small-molecule microarray, 635/667 nm fluorescence, primary screen (AID 1151); details: 635 nm fluorescence, higher = more signal;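 further: Shh protein binding to compounds spotted on small-molecule microarray slides; score combines spot fluorescence intensity with signal-to-noise across triplicate slides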
[11] = optical density shifts of acrAB sulA E. coli – strain DRC41, OD650, 48 h, E. coli filamentation inducer project, primary screen (AID 1152); details: higher = more signal, called active from +8 up or from −8 down;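 further: E. coli MC1000 strain DRC41 lacking acrAB efflux pump and sulA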
[12] = probe aLefty1 binding on compound microarray – biochemical, small-molecule microarray, 635/667 nm fluorescence, primary screen (AID 1153); details: higher = more signal;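 further: score merges spot fluorescence with signal-to-noise ratio from the scanned slide images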
[13] = plasmodial surface anion channel blockers, osmotic lysis – cell-based, P. falciparum Indochina, OD700, 1 h, primary screen (AID 1154); details: P. falciparum Indochina infected RBC osmotic lysis, higher = more signal, called active from +8 up or from −8 down
[14] = plasmodial surface anion channel blockers, osmotic lysis – cell-based, P. falciparum Indochina, OD700, 2 h, primary screen (AID 1155);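 further: lysis reports solute entry through the parasite surface anion channel PSAC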; details: P. falciparum Indochina infected erythrocytes, higher = more signal, called active from +8 up or from −8 down
[15] = changes in parasitized red cell lysis, either direction – P. falciparum Indochina, OD700, 3 h, PSAC antagonist project, primary screen (AID 1156); details: P. falciparum-infected erythrocytes, osmotic lysis, higher = more signal, called active from +8 up or from −8 down
[16] = plasmodial surface anion channel blockers, osmotic lysis – cell-based, P. falciparum Indochina, OD700, 18 h, primary screen (AID 1157); details: P. falciparum Indochina infected erythrocytes, osmotic lysis OD700, 18 h; higher = more signal, called active from +8 up or from −8 down
[17] = S6 kinase pathway phospho-S6 level changes – cell-based, A549, cytoblot, luminescence, serum-stimulated, primary screen (AID 1158); details: 5 h, higher = more signal;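 further: serum-stimulated A549 lung adenocarcinoma cells; signal is phosphorylated S6 detected by cytoblot immunostaining with HRP secondary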
[18] = target: NADPH oxidase 2 (Homo sapiens) (UniProt P04839); assay: compounds shifting NOX2 Amplex Red fluorescence – cell-based, HEK293-NOX2, PMA-stimulated, NOX inhibitor project, primary screen (AID 1159); details: 45 min, higher = more signal, called active from +8 up or from −8 down; further: test concentration not given here
[19] = target: NADPH oxidase 4 (Homo sapiens) (UniProt Q9NPH5); assay: compounds shifting NOX4 Amplex Red fluorescence – cell-based, HEK293-NOX4, tetracycline-induced, NOX inhibitor project, primary screen (AID 1160); details: HEK293-NOX4, Amplex Red H2O2 fluorescence, 45 min; higher = more signal, called active from +8 up or from −8 down
[20] = target: NADPH oxidase 5 (Homo sapiens) (UniProt Q96PH1); assay: compounds shifting NOX5 Amplex Red fluorescence – cell-based, HEK293-NOX5, NOX inhibitor project, primary screen (AID 1161); details: HEK293-NOX5, ionomycin, 45 min, higher = more signal
Chain of NADPH oxidase 5 (Homo sapiens) (Q96PH1 whole entry, looked up): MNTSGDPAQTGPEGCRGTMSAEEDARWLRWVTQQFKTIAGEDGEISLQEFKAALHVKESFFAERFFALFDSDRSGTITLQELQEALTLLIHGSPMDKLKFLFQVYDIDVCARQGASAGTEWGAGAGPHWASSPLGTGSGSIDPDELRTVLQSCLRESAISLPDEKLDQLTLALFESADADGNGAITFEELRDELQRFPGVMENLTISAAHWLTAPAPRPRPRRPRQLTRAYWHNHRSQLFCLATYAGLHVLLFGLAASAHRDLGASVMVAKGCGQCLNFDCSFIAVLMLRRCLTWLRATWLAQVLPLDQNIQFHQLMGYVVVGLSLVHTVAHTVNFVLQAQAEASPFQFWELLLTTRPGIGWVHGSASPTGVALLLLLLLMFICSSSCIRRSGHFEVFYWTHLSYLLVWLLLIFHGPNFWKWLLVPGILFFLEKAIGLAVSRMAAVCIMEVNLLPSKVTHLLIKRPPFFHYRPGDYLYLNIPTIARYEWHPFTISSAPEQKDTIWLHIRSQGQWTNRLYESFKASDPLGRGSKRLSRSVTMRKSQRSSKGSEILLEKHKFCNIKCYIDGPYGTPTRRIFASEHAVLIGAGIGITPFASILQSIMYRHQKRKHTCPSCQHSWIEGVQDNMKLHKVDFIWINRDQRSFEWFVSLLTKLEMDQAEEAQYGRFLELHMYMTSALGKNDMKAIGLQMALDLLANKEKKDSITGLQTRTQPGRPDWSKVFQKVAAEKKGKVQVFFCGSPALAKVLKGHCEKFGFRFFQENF

Chain of Streptavidin (Streptomyces avidinii) (P22629 whole entry, looked up): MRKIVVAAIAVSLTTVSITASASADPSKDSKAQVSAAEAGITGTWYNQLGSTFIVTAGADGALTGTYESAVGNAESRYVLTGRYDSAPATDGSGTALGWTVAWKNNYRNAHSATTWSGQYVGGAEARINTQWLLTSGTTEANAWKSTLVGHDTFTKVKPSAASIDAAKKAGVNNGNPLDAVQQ
Chain of NADPH oxidase 2 (Homo sapiens) (P04839 whole entry, looked up): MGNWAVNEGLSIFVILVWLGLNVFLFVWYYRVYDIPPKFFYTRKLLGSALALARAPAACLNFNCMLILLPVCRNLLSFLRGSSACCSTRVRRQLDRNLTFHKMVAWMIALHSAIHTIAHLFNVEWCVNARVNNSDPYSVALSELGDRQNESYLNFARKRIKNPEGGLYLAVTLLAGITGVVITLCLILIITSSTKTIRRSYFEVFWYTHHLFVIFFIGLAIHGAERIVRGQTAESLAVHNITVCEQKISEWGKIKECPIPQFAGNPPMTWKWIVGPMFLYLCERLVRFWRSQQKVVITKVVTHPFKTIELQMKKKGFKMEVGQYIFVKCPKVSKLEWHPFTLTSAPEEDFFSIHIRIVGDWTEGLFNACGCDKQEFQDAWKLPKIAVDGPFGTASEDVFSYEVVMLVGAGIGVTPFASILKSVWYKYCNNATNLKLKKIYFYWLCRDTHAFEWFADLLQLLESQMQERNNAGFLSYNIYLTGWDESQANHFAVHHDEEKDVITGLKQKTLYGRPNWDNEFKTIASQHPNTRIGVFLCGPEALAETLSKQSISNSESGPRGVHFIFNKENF
Chain of Torsin-1A (Homo sapiens) (O14656 whole entry, looked up): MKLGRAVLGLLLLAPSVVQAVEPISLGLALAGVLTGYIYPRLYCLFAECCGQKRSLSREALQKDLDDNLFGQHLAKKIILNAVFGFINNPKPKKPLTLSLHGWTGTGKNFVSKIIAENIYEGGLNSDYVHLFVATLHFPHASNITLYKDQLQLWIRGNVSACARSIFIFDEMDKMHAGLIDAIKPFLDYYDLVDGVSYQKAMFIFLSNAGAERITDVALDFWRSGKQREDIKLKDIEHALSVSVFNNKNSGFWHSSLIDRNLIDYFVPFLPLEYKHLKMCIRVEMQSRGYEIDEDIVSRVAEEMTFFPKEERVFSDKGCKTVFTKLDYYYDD
Chain of NADPH oxidase 4 (Homo sapiens) (Q9NPH5 whole entry, looked up): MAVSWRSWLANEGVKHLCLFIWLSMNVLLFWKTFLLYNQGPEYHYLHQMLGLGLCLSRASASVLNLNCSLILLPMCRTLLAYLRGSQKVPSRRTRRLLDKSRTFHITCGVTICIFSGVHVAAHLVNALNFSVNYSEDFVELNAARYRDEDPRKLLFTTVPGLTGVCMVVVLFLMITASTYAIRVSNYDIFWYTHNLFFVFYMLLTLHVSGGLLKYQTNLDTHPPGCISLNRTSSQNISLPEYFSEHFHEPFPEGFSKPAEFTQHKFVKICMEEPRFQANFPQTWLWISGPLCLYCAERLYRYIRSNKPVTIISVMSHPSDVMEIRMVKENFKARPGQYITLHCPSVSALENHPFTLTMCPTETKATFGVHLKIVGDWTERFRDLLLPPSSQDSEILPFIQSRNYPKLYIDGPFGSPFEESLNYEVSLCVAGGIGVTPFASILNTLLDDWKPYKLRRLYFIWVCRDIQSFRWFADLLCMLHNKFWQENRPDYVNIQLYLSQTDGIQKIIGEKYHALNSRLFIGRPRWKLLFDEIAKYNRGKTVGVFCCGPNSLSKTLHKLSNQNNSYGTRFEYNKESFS

SMILES | composite z-score [1] | z-score [2] | z-score [3] | z-score [4] | z-score [5] | composite z-score [6] | composite z-score [7] | composite z-score [8] | composite z-score [9] | composite z-score [10] | z-score [11] | composite z-score [12] | z-score [13] | z-score [14] | z-score [15] | z-score [16] | z-score [17] | z-score [18] | z-score [19] | z-score [20]
C=CCN(Cc1ccccc1)C(=O)C1N(CCCCCCO)C(=O)C2C(C(=O)O)C3C=CC21O3 (stereo not given) | -1.02 and -1.77 | -0.118 (inactive) and 0.533 (inactive) | -0.12 (inactive) and -1.45 (inactive) | -1.31 (inactive) and -1.44 (inactive) | -0.665 (inactive) and -0.279 (inactive) | -1.02 and -1.77 | -0.159 and -0.21 | -3.02 and -4.56 | -2.45 and 0.914 | -1.62 and -1.85 | -0.107 (inactive) and 0.999 (inactive) | -0.0508 and -0.101 | 0.506 (inactive) and 0.459 (inactive) | -0.232 (inactive) and -0.314 (inactive) | -0.911 (inactive) and -0.362 (inactive) | 0.135 (inactive) and 0.161 (inactive) | -0.276 and 0.27 | 0.498 (inactive) and 0.0836 (inactive) | -0.308 (inactive) and -0.348 (inactive) | 0.751 and 0.232
C[C@@H]1CC[C@@H](C(=O)O)N[C@H]1c1ccc(-c2ccco2)cc1 | 0.266 | 0.0233 (inactive) | -0.778 (inactive) | -0.339 (inactive) | -0.885 (inactive) | 0.192 | -0.0791 | 1 | 0.406 | 0.611 | -0.601 (inactive) | 0.0721 | 0.732 (inactive) | 1.2 (inactive) | 0.871 (inactive) | 0.883 (inactive) | -0.282 | -0.71 (inactive) | 0.156 (inactive) | 0.798
CCCCN1CC=CC23O[C@@H]4C=CCCOC(=O)C4[C@H]2C(=O)N(C(C)CO)[C@@H]3C1=O (stereo not given in full) | -0.296 and 0.339 | 0.161 (inactive) and -0.214 (inactive) | 0.781 (inactive) and 1.82 (inactive) | -0.216 (inactive) and -0.204 (inactive) | 0.405 (inactive) and -0.764 (inactive) | -1.23 and -0.178 | -0.143 and 0.201 | 0.234 and -0.131 | 0.234 and 0.148 | 0.173 and 0.798 | -0.462 (inactive) and -0.0672 (inactive) | -0.007 and 0.0181 | 1.77 (inactive) and 0.636 (inactive) | 0.446 (inactive) and 1.06 (inactive) | 0.874 (inactive) and 1.09 (inactive) | 0.234 (inactive) and 0.601 (inactive) | 1.48 and 1.2 | 1.49 (inactive) and 1.3 (inactive) | 0.784 (inactive) and 0.359 (inactive) | 2.31 and 2
COC(=O)CC=C[C@@H](C)[C@@H](CO)NS(=O)(=O)c1ccc(C)cc1 | 0.234 and 0.125 | 0.577 (inactive) and -0.18 (inactive) | 0.773 (inactive) and -0.379 (inactive) | 1.1 (inactive) and 0.288 (inactive) | -0.196 (inactive) and -0.693 (inactive) | -0.183 and 0.469 | -0.05 and 0.0248 | 0.448 and 0.478 | 0.32 and 1.08 | 0.759 and 1.44 | -0.242 (inactive) and 0.0668 (inactive) | -0.0971 and -0.148 | -0.577 (inactive) and 5.54 (inactive) | -0.08 (inactive) and 1.47 (inactive) | 0.245 (inactive) and 0.644 (inactive) | -0.145 (inactive) and 1.05 (inactive) | -0.244 and 0.392 | -0.132 (inactive) and 0.154 (inactive) | -0.00804 (inactive) and 0.453 (inactive) | -0.00181 and 0.301
C=C[C@@H](C)[C@H](O)c1ccc(O)c2ccccc12 | -0.419 and -0.647 | -2.11 (inactive) and 0.366 (inactive) | -0.14 (inactive) and -0.671 (inactive) | 0.441 (inactive) and -0.272 (inactive) | -0.349 (inactive) and 0.556 (inactive) | -0.984 and -0.766 | -0.224 and -0.233 | -0.595 and -0.309 | -0.518 and -0.45 | 1.96 and 0.17 | 0.687 (inactive) and 0.0364 (inactive) | -0.313 and -0.104 | 1.57 (inactive) and 1.31 (inactive) | 0.651 (inactive) and 0.739 (inactive) | -0.198 (inactive) and -0.13 (inactive) | 0.795 (inactive) and 0.599 (inactive) | 0.166 and 0.217 | -4.9 (inactive) and -4.75 (inactive) | -0.696 (inactive) and -0.723 (inactive) | 1.07 and 1.48
O=C1NC(=O)C2C1C=CC(C(O)c1ccc([N+](=O)[O-])cc1)N2Nc1ccc(Cl)cc1Cl (stereo not given) | 0.283 and 0.0563 | -0.311 (inactive) and -0.861 (inactive) | -1.48 (inactive) and -2.27 (inactive) | 0.812 (inactive) and 0.443 (inactive) | 0.479 (inactive) and -0.492 (inactive) | 0.404 and 0.519 | 0.0301 and 0.175 | 0.339 and 1.2 | 0.703 and 1.22 | -0.274 and -0.13 | 0.302 (inactive) and 1.01 (inactive) | 0.134 and 0.623 | 9.67 (active) and 3.11 (inactive) | 0.913 (inactive) and 0.168 (inactive) | 0.538 (inactive) and -0.138 (inactive) | -0.988 (inactive) and -1.28 (inactive) | 0.474 and 0.7 | 0.313 (inactive) and 0.609 (inactive) | -5.29 (inactive) and -4.55 (inactive) | -1.98 and -1.75
